Two compounds from PubChem BioAssay (EPA / NIEHS) can be followed below.

The structures appear in SMILES notation. Activity calls are given as the source filed them. How the source made its calls: active means hit-call score of the fitted dose curve at least 0.9, where 1 is the maximum; inactive means score below 0.9.

Read-out in test [1]: Cyclin Dependent Kinase Inhibitor 1A (CDKN1A), CDKN1A (gene 1026)
Description: LTEA_HepaRG_CDKN1A: Life Technologies and Expression Analysis (LTEA) Assay for Cyclin Dependent Kinase Inhibitor 1A (CDKN1A) using HepaRG (AID 2283450). The note with it: mRNA level, 48 h; actives raise or lower the signal. The essentials:
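Differentiated HepaRG cells in serum-free induction medium, exposed 48 h in duplicate to eight half-log concentrations up to 100 uM in 0.5% DMSO. mRNA measured by TaqMan qRT-PCR, normalized to ACTB, GAPDH, POLR2A; bidirectional fit versus DMSO.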

Read-out in test [2]: Cyclin D1 (CCND1), CCND1 (gene 595)
The test is described as follows: LTEA_HepaRG_CCND1: Life Technologies and Expression Analysis (LTEA) Assay for Cyclin D1 (CCND1) using HepaRG (AID 2283451). The note with it: mRNA level, 48 h; actives raise or lower the signal. Summed up:
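Differentiated HepaRG cells exposed 48 h in serum-free induction medium to eight half-log concentrations from 100 uM top, 0.5% DMSO, duplicates. CCND1 mRNA measured by Fluidigm TaqMan qRT-PCR, normalised to ACTB, GAPDH, POLR2A; bidirectional fit.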

Read-out in test [3]: flavin-containing dimethylaniline monooxygenases 3 (FMO3), FMO3 (gene 2328)
The test is described as follows: LTEA_HepaRG_FMO3: Life Technologies and Expression Analysis (LTEA) Assay for flavin-containing dimethylaniline monooxygenases 3 (FMO3) using HepaRG (AID 2283453). To be noted: mRNA level, 48 h; actives raise or lower the signal. Summed up: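 HepaRG, 48 h exposure, 8-pt half-log series from 100 uM, 0.5% DMSO vehicle, duplicates; FMO3 transcript by Fluidigm TaqMan qRT-PCR, housekeeping-normalized; gain/loss fit vs DMSO.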

Read-out in test [4]: Cytochrome P450 (CYP1A1), CYP1A1 (gene 1543)
Description: LTEA_HepaRG_CYP1A1: Life Technologies and Expression Analysis (LTEA) Assay for Cytochrome P450 (CYP1A1) using HepaRG (AID 2283454). The note with it: mRNA level, 48 h; actives raise or lower the signal. The essentials: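 Differentiated human HepaRG cells, after 48 h plating, exposed in duplicate for 48 h in serum-free induction medium to 8 half-log concentrations up to 100 uM in 0.5% DMSO. CYP1A1 mRNA by qRT-PCR, normalized to ACTB/GAPDH/POLR2A; bidirectional fit versus DMSO.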

Read-out in test [5]: CFLAR gene, CFLAR (gene 8837)
The test is described as follows: LTEA_HepaRG_CFLAR: Life Technologies and Expression Analysis (LTEA) Assay for CFLAR gene using HepaRG (AID 2283455). To be noted: mRNA level, 48 h; actives raise or lower the signal. Summed up: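 HepaRG cells were plated for 48 h, switched to serum-free induction medium, then exposed in duplicate for 48 h to 8 concentrations (top 100 uM, half-log steps, 0.5% DMSO). CFLAR mRNA was measured by qRT-PCR, normalized to ACTB, GAPDH and POLR2A.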

Read-out in test [6]: Forkhead box O1 (FOXO1), FOXO1 (gene 2308)
The test is described as follows: LTEA_HepaRG_FOXO1: Life Technologies and Expression Analysis (LTEA) Assay for Forkhead box O1 (FOXO1) using HepaRG (AID 2283456). To be noted: mRNA level, 48 h; actives raise or lower the signal. Summed up:
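Differentiated human HepaRG cells in serum-free induction medium were exposed in duplicate for 48 h to eight half-log concentrations (top 100 uM, 0.5% DMSO). FOXO1 mRNA was measured by TaqMan qRT-PCR, normalised to ACTB, GAPDH and POLR2A, and fitted bidirectionally against DMSO.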

Read-out in test [7]: growth arrest and DNA damage 45 (GADD45A), GADD45A (gene 1647)
The test is described as follows: LTEA_HepaRG_GADD45A: Life Technologies and Expression Analysis (LTEA) Assay for growth arrest and DNA damage 45 (GADD45A) using HepaRG (AID 2283458). The note with it: mRNA level, 48 h; actives raise or lower the signal. The essentials: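 Differentiated HepaRG cells were exposed in duplicate for 48 h in serum-free induction medium to 8-point half-log concentrations up to 100 uM in 0.5% DMSO. GADD45A mRNA was measured by TaqMan qRT-PCR, normalized to ACTB, GAPDH and POLR2A, with bidirectional fitting versus DMSO.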

Read-out in test [8]: Forkhead box O3 (FOXO3), FOXO3 (gene 2309)
Description: LTEA_HepaRG_FOXO3: Life Technologies and Expression Analysis (LTEA) Assay for Forkhead box O3 (FOXO3) using HepaRG (AID 2283459). The note with it: mRNA level, 48 h; actives raise or lower the signal. The essentials: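 Differentiated human HepaRG cells in serum-free induction medium were exposed in duplicate for 48 h to eight half-log concentrations up to 100 uM in 0.5% DMSO. FOXO3 mRNA was quantified by qRT-PCR, normalized to ACTB, GAPDH and POLR2A, with bidirectional fitting versus DMSO.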

Read-out in test [9]: ABC Transporter (ABCB1), ABCB1 (gene 5243)
The test is described as follows: LTEA_HepaRG_ABCB1: Life Technologies and Expression Analysis (LTEA) Assay for ABC Transporter (ABCB1) using HepaRG (AID 2283460). The note with it: mRNA level, 48 h; actives raise or lower the signal. Summed up: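 Differentiated human HepaRG cells, plated 48 h then switched to serum-free induction medium, were exposed in duplicate to eight half-log concentrations up to 100 uM in 0.5% DMSO for 48 h. ABCB1 mRNA was measured by TaqMan qRT-PCR, normalized to ACTB/GAPDH/POLR2A.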

Read-out in test [10]: ABC Transporter (ABCC3), ABCC3 (gene 8714)
Description: LTEA_HepaRG_ABCC3: Life Technologies and Expression Analysis (LTEA) Assay for ABC Transporter (ABCC3) using HepaRG (AID 2283462). To be noted: mRNA level, 48 h; actives raise or lower the signal. Summed up: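 Differentiated human HepaRG cells exposed 48 h in serum-free induction medium, 0.5% DMSO vehicle, 8-point half-log series to 100 uM in duplicate. ABCC3 mRNA by qRT-PCR, normalised to ACTB, GAPDH, POLR2A; bidirectional fit vs DMSO.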

Read-out in test [11]: ABC Transporter (ABCB11), ABCB11 (gene 8647)
Description: LTEA_HepaRG_ABCB11: Life Technologies and Expression Analysis (LTEA) Assay for ABC Transporter (ABCB11) using HepaRG (AID 2283463). To be noted: mRNA level, 48 h; actives raise or lower the signal. Summed up: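 Differentiated human HepaRG cells were exposed for 48 h in serum-free induction medium to eight half-log concentrations up to 100 uM in 0.5% DMSO. ABCB11 mRNA was quantified by qRT-PCR, normalized to ACTB, GAPDH and POLR2A, and fitted bidirectionally versus DMSO.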

Read-out in test [12]: ABC Transporter (ABCC2), ABCC2 (gene 1244)
The test is described as follows: LTEA_HepaRG_ABCC2: Life Technologies and Expression Analysis (LTEA) Assay for ABC Transporter (ABCC2) using HepaRG (AID 2283464). The note with it: mRNA level, 48 h; actives raise or lower the signal. The essentials:
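Differentiated HepaRG cells in serum-free induction medium exposed 48 h to eight half-log concentrations up to 100 uM, 0.5% DMSO, in duplicate. ABCC2 mRNA measured by qRT-PCR (TaqMan, Fluidigm), normalized to ACTB, GAPDH and POLR2A. Fitted in both directions against DMSO.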

Read-out in test [13]: Broad substrate specificity ATP-binding cassette transporter ABCG2 (Homo sapiens) (UniProt Q9UNQ0)
Description: LTEA_HepaRG_ABCG2: Life Technologies and Expression Analysis (LTEA) Assay for ABC Transporter (ABCG2) using HepaRG (AID 2283465). To be noted: mRNA level, 48 h; actives raise or lower the signal. Summed up:
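Differentiated HepaRG cells in serum-free induction medium were exposed for 48 h, in duplicate, to eight half-log concentrations up to 100 uM in 0.5% DMSO. ABCG2 mRNA was measured by TaqMan qRT-PCR, normalized to ACTB, GAPDH and POLR2A, and fitted bidirectionally versus DMSO.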

Read-out in test [14]: ATP-citrate lyase (ACLY), ACLY (gene 47)
The test is described as follows: LTEA_HepaRG_ACLY: Life Technologies and Expression Analysis (LTEA) Assay for ATP-citrate lyase (ACLY) using HepaRG (AID 2283466). To be noted: mRNA level, 48 h; actives raise or lower the signal. Summed up:
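Differentiated human HepaRG cells in serum-free induction medium exposed 48 h, in duplicate, to eight half-log concentrations from 100 uM top in 0.5% DMSO; ACLY mRNA measured by qRT-PCR, normalized to ACTB, GAPDH, POLR2A, fitted bidirectionally versus DMSO.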

Read-out in test [15]: Alkaline Phosphatase, Placental (ALPP) gene, ALPP (gene 250)
The test is described as follows: LTEA_HepaRG_ALPP: Life Technologies and Expression Analysis (LTEA) Assay for Alkaline Phosphatase, Placental (ALPP) gene using HepaRG (AID 2283468). To be noted: mRNA level, 48 h; actives raise or lower the signal. The essentials:
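HepaRG cells plated 48 h, then exposed in duplicate for 48 h in serum-free induction medium to 8-point half-log series from 100 uM in 0.5% DMSO. ALPP mRNA by TaqMan qRT-PCR, normalized to ACTB/GAPDH/POLR2A; bidirectional fit versus DMSO.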

Read-out in test [16]: Bcl-2 (BAD) gene, BAD (gene 572)
Description: LTEA_HepaRG_BAD: Life Technologies and Expression Analysis (LTEA) Assay for Bcl-2 (BAD) gene using HepaRG (AID 2283469). To be noted: mRNA level, 48 h; actives raise or lower the signal. The essentials:
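Differentiated human HepaRG cells in serum-free induction medium were exposed in duplicate for 48 h to eight concentrations (top 100 uM, half-log steps, 0.5% DMSO). BAD mRNA was quantified by qRT-PCR normalised to ACTB, GAPDH and POLR2A, with bidirectional fitting versus DMSO.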

The nature of test [17]: CEETOX_H295R_TESTO: CeeTox H295R High-throughput Steroidogenesis Assay for Testosterone (TESTO) (AID 2283457). To be noted: actives raise or lower the signal. Summed up:
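H295R adrenal cells, passage ≤10, exposed to chemicals for 48 h. Testosterone in medium measured by MTBE extraction and HPLC-MS/MS against a 7-point standard curve. Bidirectional fit versus DMSO; MTT viability checked in the same wells.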

Read-out in test [18]: growth arrest and DNA damage 45 (GADD45B), GADD45B (gene 4616)
Description: LTEA_HepaRG_GADD45B: Life Technologies and Expression Analysis (LTEA) Assay for growth arrest and DNA damage 45 (GADD45B) using HepaRG (AID 2283461). To be noted: mRNA level, 48 h; actives raise or lower the signal. The essentials:
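Differentiated human HepaRG cells in serum-free induction medium exposed 48 h in duplicate to eight concentrations, top 100 uM, half-log steps, 0.5% DMSO. GADD45B mRNA by TaqMan qRT-PCR, normalized to ACTB, GAPDH, POLR2A; bidirectional fit versus DMSO.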

Read-out in test [19]: Peroxisomal acyl-coenzyme A oxidase 1 (ACOX1) gene, ACOX1 (gene 51)
Description: LTEA_HepaRG_ACOX1: Life Technologies and Expression Analysis (LTEA) Assay for Peroxisomal acyl-coenzyme A oxidase 1 (ACOX1) gene using HepaRG (AID 2283467). To be noted: mRNA level, 48 h; actives raise or lower the signal. Summed up:
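Differentiated human HepaRG cells were exposed in duplicate for 48 h in serum-free induction medium to eight half-log concentrations up to 100 uM in 0.5% DMSO. ACOX1 mRNA was then quantified by TaqMan qRT-PCR, normalized to ACTB, GAPDH and POLR2A.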

Chain of Broad substrate specificity ATP-binding cassette transporter ABCG2 (Homo sapiens) (Q9UNQ0 whole entry, looked up): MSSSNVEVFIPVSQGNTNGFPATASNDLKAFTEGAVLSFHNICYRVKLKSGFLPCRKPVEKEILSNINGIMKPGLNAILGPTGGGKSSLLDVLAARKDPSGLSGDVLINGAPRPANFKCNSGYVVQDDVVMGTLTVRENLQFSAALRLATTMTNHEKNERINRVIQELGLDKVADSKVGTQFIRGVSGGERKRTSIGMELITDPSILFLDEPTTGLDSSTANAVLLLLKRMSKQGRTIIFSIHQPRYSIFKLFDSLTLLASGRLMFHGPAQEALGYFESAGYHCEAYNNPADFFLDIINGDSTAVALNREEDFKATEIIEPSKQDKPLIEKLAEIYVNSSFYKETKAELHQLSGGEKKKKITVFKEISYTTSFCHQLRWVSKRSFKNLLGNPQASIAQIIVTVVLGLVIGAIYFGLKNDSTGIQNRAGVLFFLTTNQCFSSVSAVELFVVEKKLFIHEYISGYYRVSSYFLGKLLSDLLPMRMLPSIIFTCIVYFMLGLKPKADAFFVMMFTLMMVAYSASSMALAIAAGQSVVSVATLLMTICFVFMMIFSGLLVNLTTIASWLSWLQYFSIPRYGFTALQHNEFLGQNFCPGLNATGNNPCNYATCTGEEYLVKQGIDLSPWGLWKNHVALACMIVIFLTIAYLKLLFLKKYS

`O=C1c2c(O)cccc2Cc2cccc(O)c21`: the compound was classed as inactive in test [1], in [2], in test [3], in test [5], in [6] and in [7]. Besides, the call in test [8], in test [9], in [10], in test [11], in test [12] and in [13] was inactive. In addition, the result in test [14], in [15] and in test [16] was inactive. In addition, the AC50 in test [4] was 22.1 µM (active).

On to `CCC(C)N(C)C(=O)c1cc2ccccc2c(-c2ccccc2Cl)n1` (centres undefined), for which the result in test [1], in test [2], in test [3], in test [5], in [6] and in test [17] was inactive. Moreover, the result in test [7], in test [8], in [18], in [10], in [11] and in [14] was inactive. For the same compound, the call in [19] and in test [15] was inactive. Moreover, the AC50 in test [4] was 37.7 µM (active); in test [9] it was 5.38 µM (active); in test [12] it was 7.48 µM (active); in [13], 4.44 µM (active).
